The text below walks through data of PubChem BioAssay (EPA / NIEHS).

Each structure is given as a SMILES string. Calls of active or inactive are those of the source. The calls were made as follows: active = hit-call score of the fitted dose curve at least 0.9, where 1 is the maximum; inactive = score below 0.9.

Experiment [1] can be described thus: ATG_GLI_CIS: Attagene CIS-FACTORIAL HepG2 Assay for human Zinc Finger Protein GLI1 (AID 2282945). To be noted: HepG2, Attagene cis-factorial reporter mRNA, GLI element; actives raise or lower the signal. The procedure, abridged: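 Bidirectional curve fits relative to DMSO, using reporter mRNA levels from RT-PCR plus capillary electrophoresis. Cells were HepG2 transiently carrying cis-regulated reporter constructs, harvested 24 h after dosing.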

For experiment [2], the target named is Bile acid receptor (Homo sapiens) (UniProt Q96RI1). Briefly: ATG_IR1_CIS: Attagene CIS-FACTORIAL HepG2 Assay for human Nuclear Receptor Subfamily 1 Group H Member 4 (NR1H4), IR1 submotif (AID 2282946). To be noted: IR1 reporter transcription, actives raise or lower the signal. The method, boiled down: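 HepG2 cells transiently transfected with multiplexed cis-element reporter units read endogenous transcription factor activity. After 24 h compound exposure, reporter mRNA was quantified by RT-PCR, fluorescent labelling, HpaI digestion and capillary electrophoresis; bidirectional fitting versus DMSO baseline.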
Bile acid receptor (Homo sapiens), sequence (Q96RI1 whole entry, looked up): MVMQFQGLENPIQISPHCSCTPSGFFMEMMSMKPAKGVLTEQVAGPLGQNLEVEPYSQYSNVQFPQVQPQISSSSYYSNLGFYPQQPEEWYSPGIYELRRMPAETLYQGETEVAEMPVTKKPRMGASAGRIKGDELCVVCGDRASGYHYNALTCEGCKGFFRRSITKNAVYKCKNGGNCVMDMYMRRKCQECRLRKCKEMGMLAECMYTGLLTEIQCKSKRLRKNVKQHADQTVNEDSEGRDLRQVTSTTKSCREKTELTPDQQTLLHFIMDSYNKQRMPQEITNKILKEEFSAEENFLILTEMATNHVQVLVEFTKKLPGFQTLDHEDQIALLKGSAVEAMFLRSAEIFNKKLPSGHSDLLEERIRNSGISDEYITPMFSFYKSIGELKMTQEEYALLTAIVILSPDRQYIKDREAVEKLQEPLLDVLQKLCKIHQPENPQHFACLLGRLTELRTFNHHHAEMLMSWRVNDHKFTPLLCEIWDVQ

Experiment [3] can be described thus: ATG_GRE_CIS: Attagene CIS-FACTORIAL HepG2 Assay for human Glucocorticoid Response Elements (GRE) (AID 2282947). To be noted: HepG2 GRE cis-reporter, Attagene multiplex mRNA; actives raise or lower the signal. The method, boiled down:
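Reporter transcripts read by RT-PCR with capillary electrophoresis fluorescence after a 24 h chemical exposure of HepG2 cells transiently transfected with multiple cis-element reporter units. Gain or loss fitted against DMSO.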

Experiment [4] can be described thus: ATG_ISRE_CIS: Attagene CIS-FACTORIAL HepG2 Assay for human Interferon Regulatory Factor 1 (IRF1) binding to an Interferon-Stimulated Response Element (ISRE) (AID 2282948). To be noted: HepG2 ISRE cis-reporter (Attagene), mRNA transcription readout; actives raise or lower the signal. The procedure, abridged:
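Endogenous transcription factor activity read as reporter transcript abundance via RT-PCR and capillary electrophoresis. HepG2 cells transiently transfected, 24 h chemical exposure. Gain or loss fitted against DMSO baseline.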

A short description of experiment [5]: ATG_M_32_CIS: Attagene CIS-FACTORIAL HepG2 Assay for M32 Transcription Factor (Internal Marker) (AID 2282949).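 Also: background control marker of the multiplexed CIS panel rather than a real target.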 To be noted: HepG2 Attagene cis-factorial M32 reporter, mRNA; actives raise or lower the signal. The method, boiled down: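 HepG2 transfectants (cis-regulated reporter transcription units) dosed 24 h. Reporter mRNA by RT-PCR plus CE, analysed as gain or loss relative to DMSO.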

A short description of experiment [6]: ATG_M_06_CIS: Attagene CIS-FACTORIAL HepG2 Assay for M06 Transcription Factor (Internal Marker) (AID 2282950). To be noted: HepG2 Attagene CIS-FACTORIAL M06 internal marker reporter; actives raise or lower the signal. The method, boiled down:
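Read-out is fluorescence of labelled reporter cDNA fragments resolved by capillary electrophoresis after RT-PCR. Cells: HepG2 carrying transfected cis-promoter reporter units, treated 24 h. Gain or loss of signal fitted relative to DMSO.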

Experiment [7] concerns the target Hypoxia-inducible factor 1-alpha (Homo sapiens) (UniProt Q16665). Briefly: ATG_HIF1a_CIS: Attagene CIS-FACTORIAL HepG2 Assay for human Hypoxia Inducible Factor 1 (HIF1A) (AID 2282951). To be noted: HepG2 Attagene cis-factorial HIF1a reporter transcription; actives raise or lower the signal. The method, boiled down:
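HepG2 cells transiently transfected with multiple cis-regulated reporter transcription units measure endogenous transcription factor activity. After 24 h exposure, reporter mRNA is quantified by RT-PCR with 6-FAM labelling, HpaI digestion and capillary electrophoresis. Bidirectional fitting against DMSO.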

Experiment [8] deals with Hepatocyte nuclear factor 6 (Homo sapiens) (UniProt Q9UBC0). The experiment is described as follows: ATG_HNF6_CIS: Attagene CIS-FACTORIAL HepG2 Assay for human Hepatocyte Nuclear Factor 6 (HNF6) (AID 2282952). To be noted: HepG2 Attagene cis-factorial HNF6 reporter transcription; actives raise or lower the signal. The method, boiled down:
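Endogenous transcription factor activity in human HepG2 liver cells was captured through cis-regulated reporter constructs. After 24 h treatment, reporter mRNA was measured by RT-PCR with capillary electrophoresis, and activity was fitted in both directions relative to DMSO.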

In experiment [9] the target is Heat shock factor protein 1 (Homo sapiens) (UniProt Q00613). Briefly: ATG_HSE_CIS: Attagene CIS-FACTORIAL HepG2 Assay for human Heat Shock Transcription Factor 1 (HSE) (AID 2282953). To be noted: HepG2 HSE cis-reporter, Attagene RNA transcription; actives raise or lower the signal. The method, boiled down: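 HepG2, transient MRTU transfection, cis-promoter reporters (endogenous TF activity). 24 h compound. RNA → oligo(dT) RT → PCR → 6-FAM primer extension → HpaI cut → CE. Bidirectional fit vs DMSO.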
Heat shock factor protein 1 (Homo sapiens), sequence (Q00613 whole entry, looked up): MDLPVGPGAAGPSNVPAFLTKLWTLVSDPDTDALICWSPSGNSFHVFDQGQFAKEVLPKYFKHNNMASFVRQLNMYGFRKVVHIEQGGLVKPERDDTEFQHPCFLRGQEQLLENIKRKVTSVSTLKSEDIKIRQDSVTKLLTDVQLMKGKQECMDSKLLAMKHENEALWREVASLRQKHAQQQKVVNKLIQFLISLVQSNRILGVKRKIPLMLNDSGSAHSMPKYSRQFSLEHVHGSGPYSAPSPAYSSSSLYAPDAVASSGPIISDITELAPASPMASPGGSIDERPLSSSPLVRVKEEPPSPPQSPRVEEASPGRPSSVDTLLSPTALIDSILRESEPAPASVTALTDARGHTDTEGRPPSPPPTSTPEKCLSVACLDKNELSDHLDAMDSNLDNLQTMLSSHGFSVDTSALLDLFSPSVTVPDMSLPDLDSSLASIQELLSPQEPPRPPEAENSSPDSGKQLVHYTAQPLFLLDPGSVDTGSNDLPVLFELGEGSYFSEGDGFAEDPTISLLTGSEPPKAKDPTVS

A short description of experiment [10]: ATG_MRE_CIS: Attagene CIS-FACTORIAL HepG2 Assay for human Metal Responsive Element (MRE) (AID 2282954). To be noted: HepG2 MRE cis-reporter transcription, Attagene multiplex; actives raise or lower the signal. The method, boiled down: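 Endogenous MRE-dependent transcription read as reporter mRNA in transiently transfected human HepG2 cells at 24 h. RNA reverse-transcribed, PCR-amplified, labelled and resolved by capillary electrophoresis; gain or loss relative to DMSO.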

A short description of experiment [11]: ATG_PBREM_CIS: Attagene CIS-FACTORIAL HepG2 Assay for human Phenobarbital-responsive Enhancer Module (PBREM) (AID 2282955). To be noted: HepG2 PBREM cis-reporter, Attagene multiplexed transcription; actives raise or lower the signal. The method, boiled down: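 HepG2 cells transiently transfected with multiple cis-regulated reporter units measure endogenous transcription factor activity; 24 h compound exposure. Reporter mRNA quantified by RT-PCR, fluorescent labelling, HpaI digestion and capillary electrophoresis; bidirectional fit versus DMSO.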

Experiment [12] in a line: ATG_PXRE_CIS: Attagene CIS-FACTORIAL HepG2 Assay for human Pregnane X Receptor Element (PXRE) (AID 2282957). To be noted: HepG2 Attagene CIS-FACTORIAL PXRE reporter, mRNA; actives raise or lower the signal. The procedure, abridged:
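Endogenous transcription factor activity in HepG2 was gauged through induction of reporter mRNA driven by a cis-regulating promoter element, sampled 24 h post-treatment. Activity was fitted in both directions against DMSO negative control.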

Experiment [13] in a line: ATG_PPRE_CIS: Attagene CIS-FACTORIAL HepG2 Assay for human Peroxisome Proliferator-activated Response Element (PPRE) (AID 2282958). To be noted: HepG2 PPRE cis-element reporter, Attagene transcription factor profiling; actives raise or lower the signal. The procedure, abridged: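 HepG2 cells are transiently transfected with multiplexed cis-promoter reporter units to report endogenous PPAR activity. After 24 h dosing, reporter mRNA is read by RT-PCR and capillary electrophoresis. Fitting is bidirectional against DMSO.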

The nature of experiment [14]: ATG_RORE_CIS: Attagene CIS-FACTORIAL HepG2 Assay for human RAR-related Orphan Receptor Element (RORE) (AID 2282959). To be noted: HepG2 Attagene cis-factorial RORE reporter, mRNA; actives raise or lower the signal. The procedure, abridged:
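HepG2 cells carrying transiently transfected cis-regulated reporter units; RORE-driven reporter mRNA quantified 24 h post-dosing by RT-PCR, 6-FAM primer extension, HpaI digestion and capillary electrophoresis. Bidirectional fit versus DMSO.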

The nature of experiment [15]: ATG_Sox_CIS: Attagene CIS-FACTORIAL HepG2 Assay for human SRY-box transcription factor (SOX) (AID 2282960). To be noted: HepG2 Attagene cis-factorial SOX reporter, mRNA; actives raise or lower the signal. The procedure, abridged: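 HepG2 cells transiently transfected with multiple cis-regulated reporter units, then dosed for 24 h. Reporter mRNA quantified by RT-PCR, fluorescent labelling, HpaI digestion and capillary electrophoresis; bidirectional fit versus DMSO.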

Experiment [16] deals with Transcription factor Sp1 (Homo sapiens) (UniProt P08047). Briefly: ATG_Sp1_CIS: Attagene CIS-FACTORIAL HepG2 Assay for human Specificity Protein 1 (Sp1) (AID 2282961). To be noted: HepG2 Sp1 cis-reporter transcription, actives raise or lower the signal. The procedure, abridged: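 HepG2 cells transiently transfected with multiplexed cis-regulated reporter constructs, chemical exposure 24 h. Reporter mRNA quantified by RT-PCR with capillary electrophoresis; bidirectional fit relative to DMSO.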
Transcription factor Sp1 (Homo sapiens), sequence (P08047 whole entry, looked up): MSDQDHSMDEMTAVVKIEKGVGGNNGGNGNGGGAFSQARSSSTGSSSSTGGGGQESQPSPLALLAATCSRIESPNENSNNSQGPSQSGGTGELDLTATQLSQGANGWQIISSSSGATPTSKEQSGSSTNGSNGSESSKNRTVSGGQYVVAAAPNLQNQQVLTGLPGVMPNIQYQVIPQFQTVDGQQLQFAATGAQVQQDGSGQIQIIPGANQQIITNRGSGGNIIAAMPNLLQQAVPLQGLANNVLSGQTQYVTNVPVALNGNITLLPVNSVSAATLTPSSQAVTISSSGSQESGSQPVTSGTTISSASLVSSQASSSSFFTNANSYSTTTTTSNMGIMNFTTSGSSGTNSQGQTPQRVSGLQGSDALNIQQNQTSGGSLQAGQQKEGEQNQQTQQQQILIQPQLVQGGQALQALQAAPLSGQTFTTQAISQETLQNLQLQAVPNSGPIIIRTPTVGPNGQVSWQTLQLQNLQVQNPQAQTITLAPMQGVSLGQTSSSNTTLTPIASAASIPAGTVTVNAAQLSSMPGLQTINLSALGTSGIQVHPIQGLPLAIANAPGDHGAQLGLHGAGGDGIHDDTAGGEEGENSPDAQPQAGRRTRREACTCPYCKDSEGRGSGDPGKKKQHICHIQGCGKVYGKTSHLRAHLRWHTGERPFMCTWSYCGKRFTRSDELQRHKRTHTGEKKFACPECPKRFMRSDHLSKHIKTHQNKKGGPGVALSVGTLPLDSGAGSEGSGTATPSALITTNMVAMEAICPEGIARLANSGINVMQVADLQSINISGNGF

Experiment [17] is described as follows: ATG_SREBP_CIS: Attagene CIS-FACTORIAL HepG2 Assay for human Sterol Regulatory Element Binding (SREBP) (AID 2282962). To be noted: HepG2 Attagene cis-factorial SREBP reporter, mRNA; actives raise or lower the signal. The method, boiled down:
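Endogenous SREBP activity read as cis-element-driven reporter transcript in transiently transfected HepG2, 24 h post-dosing; quantified via RT-PCR plus capillary electrophoresis of fluorescent fragments. Gain or loss of signal fitted relative to DMSO baseline.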

In experiment [18] the target is Signal transducer and activator of transcription 3 (Homo sapiens) (UniProt P40763). Briefly: ATG_STAT3_CIS: Attagene CIS-FACTORIAL HepG2 Assay for human Signal Transducer and Activator of Transcription 3 (STAT3) (AID 2282963). To be noted: HepG2, Attagene cis-factorial STAT3 reporter transcription; actives raise or lower the signal. The procedure, abridged: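 Readout is reporter transcript quantified by RT-PCR and capillary electrophoresis, with 6-FAM primer extension and HpaI digestion. Total RNA is taken 24 h after dosing transiently transfected HepG2 carrying cis-regulated reporter units. Bidirectional fit against DMSO.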
Signal transducer and activator of transcription 3 (Homo sapiens), sequence (P40763 whole entry, looked up): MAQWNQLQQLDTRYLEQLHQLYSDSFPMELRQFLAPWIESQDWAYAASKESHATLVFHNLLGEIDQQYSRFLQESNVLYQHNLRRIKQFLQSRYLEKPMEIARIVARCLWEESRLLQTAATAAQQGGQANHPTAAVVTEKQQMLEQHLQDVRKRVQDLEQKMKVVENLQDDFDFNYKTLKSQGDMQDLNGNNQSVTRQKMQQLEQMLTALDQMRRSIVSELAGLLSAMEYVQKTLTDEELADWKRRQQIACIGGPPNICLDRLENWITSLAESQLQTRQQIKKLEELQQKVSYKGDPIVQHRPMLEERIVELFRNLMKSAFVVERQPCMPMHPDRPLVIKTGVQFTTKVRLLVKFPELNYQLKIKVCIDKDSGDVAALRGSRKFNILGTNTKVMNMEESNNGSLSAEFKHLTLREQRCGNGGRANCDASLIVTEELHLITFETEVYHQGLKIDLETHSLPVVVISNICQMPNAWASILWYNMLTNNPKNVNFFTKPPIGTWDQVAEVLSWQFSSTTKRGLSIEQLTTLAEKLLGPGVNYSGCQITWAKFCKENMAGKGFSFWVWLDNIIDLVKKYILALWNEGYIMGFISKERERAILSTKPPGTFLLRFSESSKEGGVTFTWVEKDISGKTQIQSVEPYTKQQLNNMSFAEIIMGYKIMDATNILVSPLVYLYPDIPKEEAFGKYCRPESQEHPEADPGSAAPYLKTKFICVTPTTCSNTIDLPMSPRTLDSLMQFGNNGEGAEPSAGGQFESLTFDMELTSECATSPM

Experiment [19] is described as follows: ATG_TA_CIS: Attagene CIS-FACTORIAL HepG2 Assay for human TA Basal Promoter (AID 2282964). To be noted: HepG2 Attagene CIS-factorial TA basal promoter reporter; actives raise or lower the signal. The procedure, abridged:
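Read-out: fluorescent reporter-transcript fragments resolved by capillary electrophoresis after RT-PCR and HpaI digestion. Source: HepG2 cells carrying transiently transfected multi-reporter cis constructs, treated 24 h. Endpoint fitted bidirectionally relative to DMSO.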

Experiment [20] has as its target Paired box protein Pax-6 (Homo sapiens) (UniProt P26367). Briefly: ATG_Pax6_CIS: Attagene CIS-FACTORIAL HepG2 Assay for human Paired Box 6 (PAX6) (AID 2282956). To be noted: HepG2 CIS-FACTORIAL PAX6 reporter transcription, RNA readout; actives raise or lower the signal. The procedure, abridged:
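Read-out is reporter transcript level, measured by RT-PCR with fluorescent primer extension and capillary electrophoresis after 24 h dosing of transfected HepG2 cells. Activity in either direction fitted relative to DMSO control.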

Hypoxia-inducible factor 1-alpha (Homo sapiens), sequence (Q16665 whole entry, looked up): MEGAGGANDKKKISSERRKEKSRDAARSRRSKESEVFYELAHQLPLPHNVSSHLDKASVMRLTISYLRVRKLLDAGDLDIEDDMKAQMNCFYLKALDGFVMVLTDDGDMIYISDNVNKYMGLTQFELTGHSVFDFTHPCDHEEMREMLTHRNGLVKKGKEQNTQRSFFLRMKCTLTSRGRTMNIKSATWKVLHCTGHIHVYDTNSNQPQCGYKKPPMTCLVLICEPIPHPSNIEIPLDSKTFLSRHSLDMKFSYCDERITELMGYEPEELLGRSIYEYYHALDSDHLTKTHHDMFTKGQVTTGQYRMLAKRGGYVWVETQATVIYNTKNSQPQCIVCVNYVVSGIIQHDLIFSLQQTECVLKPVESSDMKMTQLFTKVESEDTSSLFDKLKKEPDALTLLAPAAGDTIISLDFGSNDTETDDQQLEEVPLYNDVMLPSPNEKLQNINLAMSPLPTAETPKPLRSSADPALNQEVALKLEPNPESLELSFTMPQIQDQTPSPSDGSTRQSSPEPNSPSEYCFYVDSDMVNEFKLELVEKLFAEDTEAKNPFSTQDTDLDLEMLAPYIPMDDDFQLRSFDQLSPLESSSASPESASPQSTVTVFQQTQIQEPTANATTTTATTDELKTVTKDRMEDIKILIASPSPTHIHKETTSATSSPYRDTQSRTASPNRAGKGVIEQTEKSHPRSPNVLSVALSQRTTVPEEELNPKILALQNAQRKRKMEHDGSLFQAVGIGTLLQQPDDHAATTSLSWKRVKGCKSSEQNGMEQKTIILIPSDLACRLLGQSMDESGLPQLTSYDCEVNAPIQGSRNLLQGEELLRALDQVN
Hepatocyte nuclear factor 6 (Homo sapiens), sequence (Q9UBC0 whole entry, looked up): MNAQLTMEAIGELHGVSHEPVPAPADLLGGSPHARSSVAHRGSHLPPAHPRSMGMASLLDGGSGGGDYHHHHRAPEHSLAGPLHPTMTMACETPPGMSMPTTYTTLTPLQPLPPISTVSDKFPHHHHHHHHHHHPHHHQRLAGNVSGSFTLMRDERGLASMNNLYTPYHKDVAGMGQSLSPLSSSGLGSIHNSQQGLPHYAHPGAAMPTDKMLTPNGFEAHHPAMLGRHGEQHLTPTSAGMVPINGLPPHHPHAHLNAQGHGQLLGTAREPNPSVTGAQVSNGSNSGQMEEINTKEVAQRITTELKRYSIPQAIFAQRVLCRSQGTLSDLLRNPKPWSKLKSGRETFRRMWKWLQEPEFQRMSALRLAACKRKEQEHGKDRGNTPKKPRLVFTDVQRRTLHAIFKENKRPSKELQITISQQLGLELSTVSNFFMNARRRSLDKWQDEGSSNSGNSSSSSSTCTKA
Paired box protein Pax-6 (Homo sapiens), sequence (P26367 whole entry, looked up): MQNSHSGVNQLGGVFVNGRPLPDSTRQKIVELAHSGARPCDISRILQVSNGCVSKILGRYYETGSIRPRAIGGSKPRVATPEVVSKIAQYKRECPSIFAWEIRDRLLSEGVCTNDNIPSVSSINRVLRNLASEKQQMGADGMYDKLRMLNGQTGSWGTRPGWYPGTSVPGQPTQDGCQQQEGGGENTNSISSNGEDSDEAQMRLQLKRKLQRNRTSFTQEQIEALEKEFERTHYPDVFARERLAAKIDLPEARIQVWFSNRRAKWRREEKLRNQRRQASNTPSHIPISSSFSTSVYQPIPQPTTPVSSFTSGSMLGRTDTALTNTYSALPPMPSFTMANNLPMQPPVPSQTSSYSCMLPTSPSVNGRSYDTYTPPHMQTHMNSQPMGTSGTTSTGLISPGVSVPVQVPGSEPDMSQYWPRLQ

As for `FC(F)(F)C(F)(F)C(F)(F)C(F)(F)C(F)(F)C(F)(F)CC[Si](Cl)(Cl)Cl`, the outcome in [1], in experiment [2], in [3], in [4], in [5] and in experiment [6] was inactive. Besides, the compound was classed as inactive in experiment [7], in experiment [8], in experiment [9], in experiment [10], in experiment [11] and in [12]. For the same compound, the result in [13], in [14], in [15], in experiment [16], in experiment [17] and in experiment [18] was inactive. Further, the call in experiment [19] was inactive.

For the compound `O=C1c2ccccc2C(=O)c2c(Cl)cccc21`, the compound was called inactive in experiment [1], in experiment [2], in experiment [3], in [4], in [5] and in [6]. For the same compound, the result in experiment [7], in experiment [8], in experiment [9], in [10], in experiment [20] and in [13] was inactive. The result in [14], in [15], in [16], in [17], in experiment [18] and in experiment [19] was inactive. In addition, the AC50 (commonly the midpoint of the concentration-response curve, whichever way the signal moves) in experiment [12] is 0.997 µM (active).

Turning to `CCOCN(C(=O)CS(=O)(=O)O)c1c(C)cccc1CC`, the outcome in experiment [1], in [2], in [3], in [4], in [5] and in [6] was inactive. The result in [7], in [8], in experiment [9], in [10], in [11] and in [20] was inactive. Besides, the result in [13], in experiment [14], in experiment [15], in experiment [16], in [17] and in [19] was inactive. The AC50 in experiment [12] is 42 µM (active).
